Assay outcomes: PubChem BioAssay, National Center for Advancing Translational Sciences (NCATS)
ATXN viability = viability counter-screen for ATXN expression inhibitors; Potency, µM (series often up to 56.7 µM), hits mostly cytotoxic; AID 651635; S2 cells (HEK-293 line with an ATXN2-luciferase reporter) viability, CellTiter-Fluor protease fluorescence, 24 h; 0.49% of 400,000 active; note: nearly all actives have a fitted effect of over 40% in size
HT1080 IDH1KD tx = kills HT-1080 cells with IDH1 knockdown; 2% of 360,000 active; HT-1080 IDH1 knockdown viability, ATP luminescence, 48 h; Potency, µM (highest dose often 46.1 µM), for the others: top-dose activity, negative = toxicity, actives largely listed as cytotoxic;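 note: 0% = DMSO wells and -100% = cell-free medium wells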
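HT-1080-IDH1KD cells (IDH1 knocked down), 750/well in RPMI with 5% FBS, treated with compound 48 h at 37 degrees C. Viability by CellTiter-Glo luminescence, normalised to DMSO and no-cell wells; concentration-response curves classed.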
ATXN2 expr inh = inhibitors of ATXN2 expression | 0.72% of 360,000 active | Potency, µM (top dose mostly 57 µM), for the others: top-dose activity change, negative = inhibition, most hits filed as inhibitors | HEK-293 ATXN2-luciferase reporter, luminescence, 24 h; note: % is set by controls: 0 for no effect and ±100 for the full control effect; nearly all actives have a fitted effect of over 55% in size
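ATXN2-luciferase reporter cells (luciferase flanked by upstream and downstream ATXN2 gene portions) were treated 24 h at 37 °C with compounds at up to 57 uM. SteadyGlo luminescence gave expression; GF-AFC fluorescence gave viability.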
KB-V1 cytotox = KB-V1 MDR subline cytotoxicity. KB-V1 MDR cells viability, CellTiter-Glo, 72 h. Potency, µM (doses to about 46.1 µM), hits mostly cytotoxic. 3.4% of 400,000 active. AID 1347076; note: % is set by controls: 0 for no effect and ±100 for the full control effect; nearly all actives have a fitted effect of over 60% in size
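Compound-treated KB-V1 multidrug-resistant cells, 72 h, 37 degrees C; viability by CellTiter-Glo. Fitted qHTS curves give the values.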
HT1080NT lethal = kills 2HG-producing HT-1080-NT fibrosarcoma cells. HT-1080-NT fibrosarcoma viability, CellTiter-Glo ATP luminescence, 48 h. 1.6% of 360,000 active. Potency, µM (highest dose often 46.1 µM), without a hit: at the top dose activity, negative = less viability, hits mostly cytotoxic;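 note: NT is the 2HG producing partner of a matched IDH1 knockdown line; 0% = DMSO-treated cells and -100% = media-only wells without cells; nearly all actives have a fitted effect of over 55% in size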
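HT-1080-NT; 750 cells/well; 5% FBS RPMI; 48 h compound, 37 degrees C; CellTiter-Glo luminescence; curve fitting and curve-class assignment.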
KB-3-1 cytotox = KB-3-1 parental cell cytotoxicity; KB-3-1 viability, CellTiter-Glo ATP luminescence, 72 h; Potency, µM (top dose mostly 46.1 µM), usual class: cytotoxic; 1.4% of 400,000 active; AID 1347075; note: % is set by controls: 0 for no effect and ±100 for the full control effect; nearly all actives have a fitted effect of over 60% in size
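Cytotoxicity in the drug-sensitive parental line KB-3-1 was scored as loss of CellTiter-Glo luminescence following 72 h incubation with compound. Values come from curve fitting of normalized concentration-response data.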
* marks the source's active call; other numbers are inactive results; ! = repeats disagree. Shown are actives, neighbours in structure and some others; about 6.2% of the full set was active somewhere. Calls come from the whole dose curve; as a rule, active = well fitted curve in the direction sought with a large enough effect; inconclusive = small, poorly fitted or top-dose-only effect, or another doubt; inactive = no such curve, though single readings can be large; an effect the other way counts as inactive or inconclusive. Potency is the fitted concentration of half-maximal effect.

What do the screens show for `COc1cc(/C=C(/C#N)C(=O)NCCc2c[nH]c3ccccc23)ccc1OCc1ccccc1F`?
ATXN viability: 10µM*; HT1080 IDH1KD tx: -8%; ATXN2 expr inh: 7.1µM*; KB-V1 cytotox: inconclusive; HT1080NT lethal: -2%; KB-3-1 cytotox: inconclusive

What do the screens show for `Cc1ccc2c(c1)C(=O)C(=O)N2Cc1ccc(C(F)(F)F)cc1`?
ATXN viability: 28µM*; HT1080 IDH1KD tx: -1%; ATXN2 expr inh: inconclusive; KB-V1 cytotox: inconclusive; HT1080NT lethal: -5%; KB-3-1 cytotox: inconclusive

What do the screens show for `COC(=O)c1scc(C#N)c1N/N=C(\C#N)S(=O)(=O)c1ccc(Cl)cc1`?
ATXN viability: inconclusive; HT1080 IDH1KD tx: inconclusive; ATXN2 expr inh: inconclusive; KB-V1 cytotox: 8.2µM*; HT1080NT lethal: inconclusive; KB-3-1 cytotox: inconclusive

Results for Cc1nc(Oc2ccccc2C)c2oc3ccccc3c2n1 ?
ATXN viability: inconclusive; ATXN2 expr inh: -38%; KB-V1 cytotox: inactive; KB-3-1 cytotox: inactive

Results for COc1cc(C(=O)NCc2cccs2)ccc1OCc1c(C)noc1C ?
ATXN viability: inactive; HT1080 IDH1KD tx: 15%; ATXN2 expr inh: 23%; KB-V1 cytotox: inactive; HT1080NT lethal: 13%; KB-3-1 cytotox: inactive

Results for O=C(C1CCCN(S(=O)(=O)c2cccc3nonc23)C1)N1CCN(c2cccc(C(F)(F)F)c2)CC1 (centres undefined) ?
ATXN viability: inactive; ATXN2 expr inh: 4%; KB-V1 cytotox: inactive; KB-3-1 cytotox: inconclusive

Results for COc1ccc(-c2c(-c3ccc(O)cc3O)n[nH]c2C)cc1OC ?
ATXN viability: inactive; HT1080 IDH1KD tx: inconclusive; ATXN2 expr inh: -11%; KB-V1 cytotox: inconclusive; HT1080NT lethal: inconclusive; KB-3-1 cytotox: inconclusive

What do the screens show for `CC(=NNC(=O)c1ccncc1)c1ccc2ccccc2c1O`?
ATXN viability: inactive; HT1080 IDH1KD tx: 5.8µM*; ATXN2 expr inh: inconclusive; KB-V1 cytotox: inconclusive; HT1080NT lethal: inconclusive; KB-3-1 cytotox: inconclusive

How did O=C(/C=C/c1ccc(S(=O)(=O)N2CCOCC2)cc1)Nc1ccc(F)c(F)c1F do in these assays?
ATXN viability: inactive; HT1080 IDH1KD tx: -7%; ATXN2 expr inh: -3%; KB-V1 cytotox: 21µM*; HT1080NT lethal: -13%; KB-3-1 cytotox: inconclusive

How did COc1ccc(C(=O)Nc2ccccc2C(=O)N/N=C/c2ccncc2)cc1OC do in these assays?
ATXN viability: inactive; HT1080 IDH1KD tx: 26µM*; ATXN2 expr inh: -18%; KB-V1 cytotox: inconclusive; HT1080NT lethal: 26µM*; KB-3-1 cytotox: inconclusive

Results for COc1cc(=O)n2c(c1C(=O)N(C)Cc1ccsc1)CCN(Cc1c(C)nn(C)c1Cl)CC2 ?
ATXN viability: inactive

Results for CCOC(=O)c1sc2ncn(CC(=O)Nc3ccc(C)cc3C)c(=O)c2c1C ?
ATXN viability: inactive; ATXN2 expr inh: 4%; KB-V1 cytotox: inconclusive; KB-3-1 cytotox: inactive

How did O=[N+]([O-])c1ccc(S(=O)(=O)Nc2ccncc2)cc1 do in these assays?
ATXN viability: inactive; HT1080 IDH1KD tx: -2%; ATXN2 expr inh: -6%; KB-V1 cytotox: inactive; HT1080NT lethal: 1%; KB-3-1 cytotox: inactive

What do the screens show for `CC(C)N1CCC(=NNc2ccc(S(=O)(=O)N3CCOCC3)cc2[N+](=O)[O-])CC1`?
ATXN viability: inactive; HT1080 IDH1KD tx: 0%; ATXN2 expr inh: -3%; KB-V1 cytotox: inconclusive; HT1080NT lethal: -1%; KB-3-1 cytotox: inactive

Results for O=Cc1sc(Nc2ccccc2)nc1Cl ?
ATXN viability: inactive; HT1080 IDH1KD tx: -13%; ATXN2 expr inh: -11%; KB-V1 cytotox: inconclusive; HT1080NT lethal: -20%; KB-3-1 cytotox: inactive

Results for Cc1cccc(C(=O)Nc2cccc3cccnc23)c1 ?
ATXN viability: inactive; HT1080 IDH1KD tx: 0%; ATXN2 expr inh: 31%; KB-V1 cytotox: inactive; HT1080NT lethal: 3%; KB-3-1 cytotox: inactive

What do the screens show for `CN(C)c1ccc(C=Cc2ccnc3ccccc23)cc1N`?
ATXN viability: inactive; HT1080 IDH1KD tx: inconclusive; ATXN2 expr inh: inconclusive; KB-V1 cytotox: inactive; HT1080NT lethal: 23µM*; KB-3-1 cytotox: inconclusive

Results for N#CC(C#N)=C(Nc1ccc(F)cc1)SCc1cccc(F)c1 ?
ATXN viability: inactive; HT1080 IDH1KD tx: inconclusive; ATXN2 expr inh: inconclusive; KB-V1 cytotox: inconclusive; HT1080NT lethal: inconclusive; KB-3-1 cytotox: 16µM*

What do the screens show for `Cn1cnnc1Sc1ccc(CN2CCOc3ccc(C4=CCCCC4)cc3C2)o1`?
ATXN viability: inactive

Results for CCCCn1c(=O)[nH]c(=O)c2c1nc(COC(=O)c1c(C)noc1C)n2CCC ?
ATXN viability: inactive; HT1080 IDH1KD tx: 4%; ATXN2 expr inh: 1%; KB-V1 cytotox: 4.1µM*; HT1080NT lethal: 7%; KB-3-1 cytotox: inactive

Results for CCN(CC)c1cc(C)c2cc(NC(=O)/C=C/c3ccccc3OC(C)C)ccc2n1 ?
ATXN viability: inconclusive; ATXN2 expr inh: -15%; KB-V1 cytotox: inactive; KB-3-1 cytotox: inactive

Results for CC(NCC(O)c1ccc([N+](=O)[O-])cc1)C12CC3CC(CC(C3)C1)C2 (centres undefined) ?
ATXN viability: inactive; HT1080 IDH1KD tx: 23µM*; ATXN2 expr inh: 2%; KB-V1 cytotox: inactive; HT1080NT lethal: 18µM*; KB-3-1 cytotox: inactive

What do the screens show for `Cc1ccc(NC(=S)N=Nc2c(O)n(C)c3ccc(S(=O)(=O)N4CCOCC4)cc23)cc1`?
ATXN viability: inconclusive; HT1080 IDH1KD tx: inconclusive; ATXN2 expr inh: inconclusive; KB-V1 cytotox: inactive; HT1080NT lethal: -3%; KB-3-1 cytotox: inconclusive

How did CCOC(=O)c1c(C)[nH]c(C(=O)OCC(=O)N(C)CC(=O)Nc2ccccc2Cl)c1C do in these assays?
ATXN viability: inactive; HT1080 IDH1KD tx: -5%; ATXN2 expr inh: 9%; KB-V1 cytotox: 13µM*; HT1080NT lethal: -3%; KB-3-1 cytotox: inactive

Results for COC(=O)[C@@]12C[C@@H](CC(=O)NCc3cccc4ccccc34)C(=O)N(CCc3ccc(OC)c(OC)c3)C1=CCC(C)(C)C2 ?
HT1080 IDH1KD tx: -24%; KB-V1 cytotox: 23µM*; HT1080NT lethal: inconclusive; KB-3-1 cytotox: inconclusive

What do the screens show for `Cc1ccc(S(=O)(=O)N2CCCc3cc(NS(=O)(=O)c4ccccc4)ccc32)cc1`?
ATXN2 expr inh: 0%; KB-V1 cytotox: inactive; KB-3-1 cytotox: inactive

How did COCCn1c(C)cc(C2=NNC(=NC3CC3)SC2)c1C do in these assays?
ATXN viability: inconclusive; HT1080 IDH1KD tx: inconclusive; ATXN2 expr inh: 0.21µM*; KB-V1 cytotox: inconclusive; HT1080NT lethal: inconclusive; KB-3-1 cytotox: inactive

Results for O=c1cc(NCCc2ccccc2)c2ccccc2o1 ?
ATXN viability: inconclusive; HT1080 IDH1KD tx: -19%; ATXN2 expr inh: 22%; KB-V1 cytotox: 13µM*; HT1080NT lethal: -23%; KB-3-1 cytotox: inconclusive
